PubChem BioAssay (NCATS)
Records with an inconclusive call do not appear. Calls of active or inactive are those of the source. Unless noted, calls follow the shape of the dose curve; as a rule, active = well fitted curve in the direction sought with a large enough effect; inconclusive = small, poorly fitted or top-dose-only effect, or another doubt; inactive = no such curve, though single readings can be large; an effect the other way counts as inactive or inconclusive.

Test system: not listed separately
Test: qHTS Assay for Identification of Small Molecule Inducers of Hypoxia Response (AID 2120; active = well fitted curve in the direction sought with a large enough effect in the signal ratio, with a control signal flat, not every such curve was filed as active; the % refers to the signal ratio; also: 0% is about no effect)
Settings: hypoxia response reporter cells, beta-lactamase ratio readout; series mostly up to 104 µM; activation: at the top concentration
How it was run: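 HRE-bla ME-180, 2500 cells/well, 0.5% dialyzed FBS medium; cpd titration, 17 h 37 degrees C; CCF4 2.5 h RT; Ex 405, Em 460/530 ratio -> %Activity, AC50.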
For `CCOP(=S)(OCC)Oc1cc(C)nc(C(C)C)n1`, the “activation” value was 1.13% (inactive). With `Oc1ccccc1-c1ccccc1` the “activation” value was 0.297% (inactive). For `C[C@]12C/C(=C/O)C(=O)C[C@@H]1CC[C@@H]1[C@@H]2CC[C@@]2(C)[C@H]1CC[C@]2(C)O`, the “activation” value was 2.05% (inactive). With `OCCOc1ccccc1` the “activation” value was -0.664% (inactive). In the case of `c1ccc2c(c1)Nc1ccccc1S2`, the “activation” value is reported as 0.215% (inactive).

Molecular target: Ferritin light chain (Equus caballus) (UniProt P02791)
Sequence (P02791 2-175 limits assumed): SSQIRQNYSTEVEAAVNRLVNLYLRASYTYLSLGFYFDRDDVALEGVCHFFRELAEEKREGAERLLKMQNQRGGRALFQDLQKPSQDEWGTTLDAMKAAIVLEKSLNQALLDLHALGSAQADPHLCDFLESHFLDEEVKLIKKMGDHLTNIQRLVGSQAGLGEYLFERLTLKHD
Test: qHTS Validation Assay for Identification of Novel General Anesthetics (AID 2323); also: % is scaled to controls: 0 for no effect and ±100 for the full control effect
Settings: horse apoferritin, anesthetic-site fluorescent probe displacement; series mostly up to 76.9 µM; activity change, negative = inhibition: at the top concentration
How it was run: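 Competitive displacement of the profluorescent anesthetic 1-AMA (50% saturated, PBS) from 10 uM apoferritin, 10 min, room temperature. Activity is normalized 380/535 nm fluorescence; concentration-response fitted with a four-parameter Hill equation.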
For `CC(CCc1ccccc1)NC(C)C(O)c1ccc(O)cc1` (stereo not given), the “activity change, negative = inhibition” value was -2.29% (inactive). In the case of `N#CC(C#N)=Cc1ccc(O)c(O)c1`, the “activity change, negative = inhibition” value is reported as -14.6% (inactive). For `c1ccc2c(c1)OCC(C1=NCCN1)O2` (stereo not given), the “activity change, negative = inhibition” value was 3.12% (inactive). With `CC[N+](CC)(CC)CC` the “activity change, negative = inhibition” value was -12.3% (inactive). With `COC[C@H]1OC(=O)c2coc3c2[C@@]1(C)C1=C(C3=O)C2CCC(=O)[C@@]2(C)C[C@H]1OC(C)=O` (stereo not given in full) the “activity change, negative = inhibition” value was -6.69% (inactive). With `O=c1[nH]c2ccccc2n1CCCN1CCC(n2c(=O)[nH]c3cc(Cl)ccc32)CC1` the “activity change, negative = inhibition” value was -9.85% (inactive). For `COc1ccc(Cc2nccc3cc(OC)c(OC)cc23)cc1OC`, the “activity change, negative = inhibition” value was -13.6% (inactive).

Molecular target: ATP-dependent DNA helicase Q1 (Homo sapiens) (UniProt P46063)
Sequence (P46063 whole entry, looked up): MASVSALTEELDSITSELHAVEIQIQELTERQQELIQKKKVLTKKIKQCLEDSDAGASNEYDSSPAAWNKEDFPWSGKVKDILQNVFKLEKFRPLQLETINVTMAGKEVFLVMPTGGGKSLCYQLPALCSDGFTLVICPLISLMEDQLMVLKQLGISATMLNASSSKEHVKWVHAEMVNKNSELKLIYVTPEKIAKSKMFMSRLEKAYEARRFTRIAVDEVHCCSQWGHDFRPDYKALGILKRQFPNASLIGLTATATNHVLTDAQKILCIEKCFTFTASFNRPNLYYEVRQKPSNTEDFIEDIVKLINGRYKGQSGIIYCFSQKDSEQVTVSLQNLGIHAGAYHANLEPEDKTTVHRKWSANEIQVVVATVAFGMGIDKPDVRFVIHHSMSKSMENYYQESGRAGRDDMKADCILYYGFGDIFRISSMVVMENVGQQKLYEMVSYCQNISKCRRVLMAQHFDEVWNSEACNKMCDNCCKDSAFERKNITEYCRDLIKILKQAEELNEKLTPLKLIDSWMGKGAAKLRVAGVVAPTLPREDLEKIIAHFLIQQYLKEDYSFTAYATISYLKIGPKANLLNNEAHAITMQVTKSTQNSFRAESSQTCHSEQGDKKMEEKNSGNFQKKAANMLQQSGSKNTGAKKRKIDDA
Test: qHTS Validation Assay for Inhibitors of RecQ-Like Dna Helicase 1 (RECQ1) (AID 2353);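 also: plate controls were DMSO vehicle for no effect and enzyme-free control for full effect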
Settings: recombinant RECQ1 helicase DNA unwinding assay; series mostly up to 25.6 µM; activity change, negative = inhibition: at the top concentration
How it was run: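 RECQ1T1 50 nM; forked duplex (20 bp + 30-nt ss tails) 200 nM, ATP 2 mM final; pH 8.0, 2 mM MgCl2, 2.5 ug/ml poly(dI-dC); 15 min compound preincubation; discontinuous kinetic read over 2 h at RT.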
In the case of `CC(CCc1ccccc1)NC(C)C(O)c1ccc(O)cc1` (stereo not given), the “activity change, negative = inhibition” value is reported as -0.3% (inactive). In the case of `N#CC(C#N)=Cc1ccc(O)c(O)c1`, the “activity change, negative = inhibition” value is reported as -3.29% (inactive). For `c1ccc2c(c1)OCC(C1=NCCN1)O2` (stereo not given), the “activity change, negative = inhibition” value was -2.2% (inactive). In the case of `CC[N+](CC)(CC)CC`, the “activity change, negative = inhibition” value is reported as -1.7% (inactive). For `COC[C@H]1OC(=O)c2coc3c2[C@@]1(C)C1=C(C3=O)C2CCC(=O)[C@@]2(C)C[C@H]1OC(C)=O` (stereo not given in full), the “activity change, negative = inhibition” value was -1.47% (inactive). In the case of `C=C(C)[C@H]1Cc2c(ccc3c2O[C@@H]2COc4cc(OC)c(OC)cc4[C@@H]2C3=O)O1`, the “activity change, negative = inhibition” value is reported as -12.7% (inactive). With `O=c1[nH]c2ccccc2n1CCCN1CCC(n2c(=O)[nH]c3cc(Cl)ccc32)CC1` the “activity change, negative = inhibition” value was 2.71% (inactive). For `COc1ccc(Cc2nccc3cc(OC)c(OC)cc23)cc1OC`, the “activity change, negative = inhibition” value was 14.6% (inactive).

Molecular target: RecQ-like DNA helicase BLM (Homo sapiens) (UniProt P54132)
Sequence (P54132 whole entry, looked up): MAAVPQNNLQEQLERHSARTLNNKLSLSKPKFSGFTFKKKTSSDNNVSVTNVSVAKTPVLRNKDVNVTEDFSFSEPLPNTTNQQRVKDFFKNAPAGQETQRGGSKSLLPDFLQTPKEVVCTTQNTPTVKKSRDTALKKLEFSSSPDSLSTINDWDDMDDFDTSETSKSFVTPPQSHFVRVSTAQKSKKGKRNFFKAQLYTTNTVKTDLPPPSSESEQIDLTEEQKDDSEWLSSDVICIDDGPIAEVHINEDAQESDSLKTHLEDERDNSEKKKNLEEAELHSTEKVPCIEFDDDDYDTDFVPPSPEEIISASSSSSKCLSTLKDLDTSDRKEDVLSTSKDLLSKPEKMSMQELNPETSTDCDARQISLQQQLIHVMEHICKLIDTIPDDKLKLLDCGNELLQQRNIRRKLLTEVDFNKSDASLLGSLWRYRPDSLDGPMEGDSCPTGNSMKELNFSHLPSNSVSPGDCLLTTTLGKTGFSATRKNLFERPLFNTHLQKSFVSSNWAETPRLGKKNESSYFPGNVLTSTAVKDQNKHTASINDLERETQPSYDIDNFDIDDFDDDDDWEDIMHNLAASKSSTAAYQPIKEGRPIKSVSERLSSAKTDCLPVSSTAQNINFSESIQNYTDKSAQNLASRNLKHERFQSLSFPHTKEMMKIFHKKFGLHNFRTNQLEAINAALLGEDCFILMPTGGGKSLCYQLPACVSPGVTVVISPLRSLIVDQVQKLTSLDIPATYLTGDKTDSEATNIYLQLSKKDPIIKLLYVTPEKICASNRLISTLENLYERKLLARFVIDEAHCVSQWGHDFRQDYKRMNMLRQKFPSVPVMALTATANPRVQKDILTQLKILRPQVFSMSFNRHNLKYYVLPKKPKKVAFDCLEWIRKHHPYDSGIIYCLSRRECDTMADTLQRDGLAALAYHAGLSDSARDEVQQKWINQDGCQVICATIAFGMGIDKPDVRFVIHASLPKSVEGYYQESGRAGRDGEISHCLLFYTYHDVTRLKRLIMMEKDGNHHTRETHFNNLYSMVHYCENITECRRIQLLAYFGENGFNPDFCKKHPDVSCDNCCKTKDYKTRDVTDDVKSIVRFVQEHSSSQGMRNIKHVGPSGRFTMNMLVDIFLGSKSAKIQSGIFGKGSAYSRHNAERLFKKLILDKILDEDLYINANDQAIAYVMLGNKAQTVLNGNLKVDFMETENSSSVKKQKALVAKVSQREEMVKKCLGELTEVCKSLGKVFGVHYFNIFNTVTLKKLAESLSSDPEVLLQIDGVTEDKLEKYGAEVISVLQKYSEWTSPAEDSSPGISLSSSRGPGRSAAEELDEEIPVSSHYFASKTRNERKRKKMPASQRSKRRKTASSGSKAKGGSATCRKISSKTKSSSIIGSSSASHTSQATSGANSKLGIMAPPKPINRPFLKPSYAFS
Test: qHTS Validation Assay for Inhibitors of Bloom's syndrome helicase (BLM) (AID 2364);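 also: plate controls were DMSO vehicle for no effect and enzyme-free control for full effect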
Settings: BLM helicase DNA unwinding, fluorescence, in vitro; series mostly up to 57.1 µM; activity change, negative = inhibition: at the top concentration
How it was run: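 50 nM BLM preincubated 15 min at room temperature with compound in pH 8.0 Tris buffer containing 2.5 ug/ml poly(dI-dC); started with 200 nM TAMRA/BHQ-2 forked duplex and 2 mM ATP (final). Unwinding read as TAMRA fluorescence increase, two reads 2 h apart.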
With `CNCCC(Oc1ccc(C(F)(F)F)cc1)c1ccccc1` (stereo not given) the “activity change, negative = inhibition” value was -8.65% (inactive). For `CC[N+](CC)(CC)CC`, the “activity change, negative = inhibition” value was -11% (inactive). In the case of `COC[C@H]1OC(=O)c2coc3c2[C@@]1(C)C1=C(C3=O)C2CCC(=O)[C@@]2(C)C[C@H]1OC(C)=O` (stereo not given in full), the “activity change, negative = inhibition” value is reported as -8.07% (inactive). In the case of `CC(C)NCC(O)COc1cccc2[nH]ccc12` (stereo not given), the “activity change, negative = inhibition” value is reported as -11.6% (inactive). With `O=c1[nH]c2ccccc2n1CCCN1CCC(n2c(=O)[nH]c3cc(Cl)ccc32)CC1` the “activity change, negative = inhibition” value was -5.63% (inactive). In the case of `CC12CC3CC(C)(C1)CC(N)(C3)C2`, the “activity change, negative = inhibition” value is reported as -7.01% (inactive).

Test system: not listed separately
Test: Cytometric Cell-Based qHTS for Inhibitors of the mTORC1 Signaling Pathway in MEF (Tsc2-/-, p53-/-) Cells (AID 2660);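 also: Tsc2 and p53 null MEFs carrying empty vector with compound for 24 h; percent of cells above a phospho-rpS6 to PI ratio cutoff in each well; plate controls were DMSO for no effect and rapamycin for full effect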
Settings: mTORC1 pathway cytometry; series mostly up to 38.3 µM; activity change, negative = inhibition: at the top concentration
How it was run: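 Percent of cells positive for normalized phospho-S6 staining is reported, with the cutoff set from rapamycin (7.5 nM) versus DMSO wells. Tsc2-/-, p53-/- MEFs received compound for 24 hrs.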
With `COc1ccc(C(CN(C)C)C2(O)CCCCC2)cc1` (stereo not given) the “activity change, negative = inhibition” value was 1.1% (inactive). With `CC[C@@H](CO)NC(=O)[C@@H]1C=C2c3cccc4[nH]cc(c34)C[C@H]2N(C)C1` the “activity change, negative = inhibition” value was 7.33% (inactive). For `C[C@@H]1O[C@@H](O[C@H]2C[C@@H](O)[C@]3(CO)[C@H]4[C@H](O)C[C@]5(C)[C@@H](C6=CC(=O)OC6)CC[C@]5(O)[C@@H]4CC[C@]3(O)C2)[C@H](O)[C@H](O)[C@H]1O`, the “activity change, negative = inhibition” value was 0.255% (inactive). With `CCCN1CCC[C@@H]2Cc3[nH]ncc3C[C@H]21` the outcome was “inactive”. In the case of `CC(CCc1ccccc1)NC(C)C(O)c1ccc(O)cc1` (stereo not given), the “activity change, negative = inhibition” value is reported as -0.414% (inactive). With `N#CC(C#N)=Cc1ccc(O)c(O)c1` the “activity change, negative = inhibition” value was -1.03% (inactive). For `CC(=O)[C@H]1CC[C@H]2[C@@H]3CC[C@H]4C[C@](C)(O)CC[C@]4(C)[C@H]3CC[C@]12C`, the “activity change, negative = inhibition” value was -1.23% (inactive). For `Cc1cccc(C)c1NC(=O)CN1CCCC1=O`, the “activity change, negative = inhibition” value was 4.24% (inactive). In the case of `CC(C)=CCOc1c2occc2cc2ccc(=O)oc12`, the “activity change, negative = inhibition” value is reported as -1.06% (inactive). In the case of `COC[C@H]1OC(=O)c2coc3c2[C@@]1(C)C1=C(C3=O)C2CCC(=O)[C@@]2(C)C[C@H]1OC(C)=O` (stereo not given in full), the “activity change, negative = inhibition” value is reported as -0.0881% (inactive). With `CC(O)(CS(=O)(=O)c1ccc(F)cc1)C(=O)Nc1ccc(C#N)c(C(F)(F)F)c1` (stereo not given) the “activity change, negative = inhibition” value was 7.55% (inactive). For `C=C(C)[C@H]1Cc2c(ccc3c2O[C@@H]2COc4cc(OC)c(OC)cc4[C@@H]2C3=O)O1`, the “activity change, negative = inhibition” value was -21.6% (inactive). With `O=c1[nH]c2ccccc2n1CCCN1CCC(n2c(=O)[nH]c3cc(Cl)ccc32)CC1` the “activity change, negative = inhibition” value was -0.866% (inactive). In the case of `CC[C@@H](CO)NC(=O)[C@@H]1C=C2c3cccc4c3c(cn4C)C[C@H]2N(C)C1`, the “activity change, negative = inhibition” value is reported as 4.38% (inactive).
